From PubChem BioAssay AID588334 (Broad Institute, 2011)
In all, about 300,000 compounds went through this assay and about 2,300 (0.77%) were called active. This is one part of a sample in which actives are shown more often than they occur.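 How the source made its calls: active means mean activation of at least 80% with every replicate also reaching 80%; inconclusive means mean reaches 80% but some replicate falls short; inactive means the rest.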

assay: MITF-driven TRPM1 luciferase induction in melanoma cells – cell-based, SK-MEL-5, single point, primary screen (AID 588334); details: SK-MEL-5 TRPM1-promoter luciferase, 24 h; at 12.5 µM; active compounds read high; % of positive control, neutral wells = 0;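 further: 0% = neutral control wells and 100% = parthenolide positive control wells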

activation, active:
COc1cc(OC)cc(-c2cc3ccc(F)cc3cn2)c1 111%
O=C(CSCc1ccccc1)N1CCc2ccccc21 95%
Cc1ccc2nc(N3CCN(C(=O)c4ccco4)CC3)sc2c1 103%
Cc1nc(NC(=O)c2ccc3c(c2)OCCO3)ccc1Br 122%
COc1ccc(NC(=S)N2N=CCC2c2ccccc2)cc1 (stereo not drawn) 90.9%
Fc1cccc(Cl)c1CSc1ccc(-c2ccco2)nn1 93.7%
Nc1ccc(-c2nnc(-c3ccc(-c4ccccc4)cc3)o2)cc1 89.1%
CS(=O)(=O)N1CCc2nc(-c3ccccc3)sc2C1 92.1%
Cc1ccoc1C(=O)Nc1cccc(Oc2ccccc2)c1 87%
CC(C)CNC(=S)NC(=O)c1ccc(Cl)cc1 112%

activation, inactive:
O=C1C[C@@H]2c3c(cccc3CN1Cc1ccccc1)C[C@@H](O)[C@H]2O 8.46%
O=S(=O)(O)c1cc2onnc2c2ccccc12 -3.61%
O=C(OCC(=O)N1CCCC1)c1ccco1 4.95%
COc1ccc(NC(=S)N2CCCC(CO)C2)c(OC)c1 (stereo not drawn) -5.46%
COc1ccccc1OCc1ccc(C(=O)N2CCN(C)CC2)o1 1.8%
Cc1nc2ccc(N)nc2nc1C -1.9%
COc1ccc2[nH]c3c(c2c1)CCN1C(=O)C(CC(=O)NCc2cccc(C(F)(F)F)c2)C[C@H](C(=O)N2CCOCC2)[C@@]31C (stereo partly drawn) 2.71%
Cc1nn(-c2ccccc2)c2c1C(c1cccc([N+](=O)[O-])c1)N(c1ccccc1)C(=O)N2 (stereo not drawn) -8.33%
CSCCC(NS(=O)(=O)c1ccc(C)cc1)C(=O)N(C)CC(=O)Nc1ccccc1Br (stereo not drawn) -13.8%
Cc1ccc(C)c(C(C)NC(=O)C2CCCO2)c1 (stereo not drawn) -7.6%
Cc1ccc(N/C=C/C(=O)c2ccccc2)cc1C -1.56%
COc1ccc2sc(-c3ccc(N(C)C)cc3)c(C#CCO)c2c1 51.4%
Cc1cnc(C(=O)OCC(=O)N2CCc3ccccc32)cn1 -0.372%
COc1ccc(/C=N/NC(=O)Nc2ccc3nsnc3c2)c(OC)c1 4.9%
COc1cccc(CNC(=O)CCCC(=O)Nc2cccc([N+](=O)[O-])c2)c1 -21%
CCCNC(=O)c1c(Cl)cnn1-c1ccc(C)cc1 69.7%
O=C(Nc1nc(-c2cccnc2)cs1)c1ccccc1F 72.7%
O=C1CC[C@@H]2CC3(C[C@@H]4CCN1[C@H]24)Nc1cc([N+](=O)[O-])ccc1NC3=NC1CCCCC1 (stereo partly drawn) 3.73%
O=C(NCCSc1ccccc1)c1ccco1 61.4%
CN(C)C(=O)CCc1ccc2c3c([nH]c2c1)[C@]1(CCc2ccccc2)[C@@H](C(=O)N2CCCCC2)C[C@H](CC(=O)NCCC2=CCCCC2)C(=O)N1CC3 -16.1%
COc1ccc(Nc2nnc(C)c3ccccc23)cc1 24.4%
C=CC[C@H](CC(=O)N(CCO)Cc1ccccc1)C(=O)N[C@@H](COC(=O)[C@@H](CC=C)Cc1ccc(F)cc1)Cc1ccccc1 8.2%
C=C(C)C(=O)Nc1cccc(C(C)=O)c1 5.72%
C=CCOC(=O)N1CCC2CC1c1cc(-c3ccc(OC)cc3)ccc12 (stereo not drawn) -2.99%
CCCCNC1(C#N)CCN(Cc2ccccc2)CC1 0.419%
CCOC(=O)C1CCCN(C(=O)C2CCN(S(=O)(=O)c3ccc(Cl)c(C(F)(F)F)c3)CC2)C1 (stereo not drawn) -3.48%
O=c1ccn([C@@H]2O[C@H](CNS(=O)(=O)c3cc4ccccc4s3)[C@@H](O)[C@H]2O)c(=O)[nH]1 -4.34%
c1ccc2c(CSCc3nc4ccccc4[nH]3)cccc2c1 -9.4%
Cc1cccc(C)c1NC(=S)N1CCCCCC1 -1.99%
CC(C)c1ccc(/C=C/C(=O)NNC(=O)c2cccnc2)cc1 9.02%
Cc1ccc(Nc2c(O)nc[nH]c2=O)cc1C -6.95%
CCOc1cccc(C(=O)Nc2nnc(-c3cccs3)s2)c1 25.8%
COc1cc(OC)cc(-c2sc3ccc(OC)cc3c2-c2ccc3cc[nH]c3c2)c1 7.42%
Cc1cccc(NC(=O)Nc2ccc(OCc3ccccc3)cc2)n1 -1.41%
COc1cc(OC)c(C(=O)NNC(=O)c2ccccc2-n2cccc2)cc1OC 7.14%
COC(=O)[C@@]1(C)[C@H]2C(=O)N(Cc3ccccc3)C(=O)[C@H]2[C@H]2CN=C(SCC3CC3)N21 -1.12%
CS(=O)(=O)N1CCN(c2cccc(Cl)n2)CC1 -7.99%
Cc1ccc(C(=O)Nc2ccccc2-c2ccccc2)cc1S(=O)(=O)Nc1ccccc1 3.07%
